D2 antag – antagonists of human D2 dopamine receptor; 340,000 compounds, 2% hits; HEK293 TREx D2 cells, calcium flux, dopamine EC80; P14416; inhibition, % at 10 µM; in the data active means inhibition above about 30%; inactive means below that, where a call was filed
Target sequence (P14416 whole entry, looked up): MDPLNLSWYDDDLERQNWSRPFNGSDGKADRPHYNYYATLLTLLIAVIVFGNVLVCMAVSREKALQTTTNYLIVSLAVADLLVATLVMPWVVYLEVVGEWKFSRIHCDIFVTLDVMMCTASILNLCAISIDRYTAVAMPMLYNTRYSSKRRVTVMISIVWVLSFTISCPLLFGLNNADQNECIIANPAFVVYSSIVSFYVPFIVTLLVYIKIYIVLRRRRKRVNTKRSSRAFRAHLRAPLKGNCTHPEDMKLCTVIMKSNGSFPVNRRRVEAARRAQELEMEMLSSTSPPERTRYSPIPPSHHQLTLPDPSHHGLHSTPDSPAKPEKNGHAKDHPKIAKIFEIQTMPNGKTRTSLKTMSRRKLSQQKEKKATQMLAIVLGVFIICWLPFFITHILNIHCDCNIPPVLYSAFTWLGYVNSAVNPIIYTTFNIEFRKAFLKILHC
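Cells plated overnight at 30 C with tetracycline; no-wash calcium dye, 30–90 min RT; 10 s baseline; compound pinned; 180 s read; EC80 dopamine added; another 180 s read.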
D2 ag-1 – agonists of human D2 dopamine receptor; HEK293 T-REx D2 cells, calcium flux agonist mode; activation, % at 2 µM; 340,000 compounds, 0.53% hits; AID 485358;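 active means activation over 3 SD above normal in the single-dose calcium agonist read, cut at about 30% in these data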
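In this primary screen, compounds producing a positive calcium signal within 180 s of addition to tetracycline-induced, force-coupled HEK293 Trex D2 cells are flagged; cells are dye-loaded with a no-wash calcium kit beforehand.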
D2 PAM-1 – positive allosteric modulators of human D2 dopamine receptor | P14416 | DiscoveRx D2 beta-arrestin cells, luminescence, 90 min; 100% = 57 uM dopamine signal | potentiation, % (concentration not given with the values) | 360,000 compounds, 0.23% hits | AID 624464; in the data active means potentiation above about 50%; inconclusive means mostly about 30% to 49%
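PathHunter beta-arrestin assay in DiscoveRx D2 cells. Compounds were added with an EC20 of dopamine (50 nM final) for 90 min at 37 deg C. Luminescence was read 1 h after detection reagent, with 57 uM dopamine as the EC100 control.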
D2 PAM-2 – positive allosteric modulators of human D2 dopamine receptor; P14416; HEK293 T-REx D2, calcium flux, EC20 dopamine potentiation; potentiation, % at 10 µM; 340,000 compounds, 0.34% hits; AID 485347;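 active means potentiation over 3 SD above the plate norm, cut at about 30% in these data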
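Tetracycline-induced Hek293 Trex D2 cells, force-coupled to calcium, loaded with no-wash calcium dye. Compound added with 180 s kinetic read for agonism, then EC20 dopamine and a further 180 s read for potentiation.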
D2 ag-2 – human D2 receptor agonism in beta-arrestin assay; activation, % (no concentration beside the values); 360,000 compounds, 0.084% hits; AID 624465; DiscoveRx PathHunter D2 beta-arrestin, luminescence, 90 min; 100% = 57 uM dopamine signal; P14416; in the data active means activation above about 40%; inconclusive means between about 15% and that limit
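DiscoveRx PathHunter D2 beta-arrestin cells (2,100/well) attached overnight, then compound-stimulated 90 min at 37 C in HBSS/10 mM HEPES/0.1% Tween-20 buffer; beta-galactosidase complementation read by luminescence after 1 h at ambient temperature. Dopamine 57 uM final (EC100) as control.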
Hits are given with their value; . = inactive; ? = inconclusive; / = no result given; ! = not confirmed by another sample. An excerpt weighted towards active compounds, which were near 2.4% of everything screened.

SMILES	D2 antag	D2 ag-1	D2 PAM-1	D2 PAM-2	D2 ag-2
CC(O)CNCCCOc1cccc(C(F)(F)F)c1 (stereo unspecified)	34	.	.	.	.
Cc1ccc(NC(=O)c2c(C)oc3nc(C)nc(N4CCCC4)c23)c(C)c1	/	.	/	.	/
Cc1sc2c(c1C)c(=O)n(-c1cccc(C(F)(F)F)c1)c(=O)n2Cc1ccc(F)cc1	/	.	/	.	/
COc1ccc(N=Cc2sc(O)c3ccccc23)cc1	.	.	113	.	?
COc1cc(Cl)c(C)cc1NC(=O)CSCc1nc(-c2ccc(OC)c(OC)c2)no1	/	.	/	.	/
O=C(CSc1n[nH]c(-c2ccc(S(=O)(=O)N3CCCCC3)cc2)n1)Nc1nccs1	39	.	.	.	.
Cc1ccc(S(=O)(=O)N(C)c2ccccc2)cc1	.	.	.	.	.
O=C(OCc1nnc(-c2ccc([N+](=O)[O-])cc2)o1)C1CCN(C(=O)c2ccc(Cl)cc2)CC1	.	.	.	.	.
COc1ccc(CCNCc2c(C(=O)O)c(C)n(Cc3ccccc3C)c2C)c(OC)c1	/	.	/	.	/
COc1ccccc1CN1CCC(CNS(=O)(=O)c2cc(-c3onc(C)c3C)ccc2OC)CC1	33	.	.	.	.
O=C(Nc1cccc(-c2cccc(F)c2)c1)C1CCN(Cc2ccco2)CC1	56	.	.	.	.
CN1CCN(Cc2c(C#N)c3ccccc3n2C)CC1	.	.	.	.	.
S=C(Nc1ccc(Cl)cc1)NC1CCN(Cc2ccccc2)CC1	69	.	.	.	.
CCOC(=O)CNC(=O)c1sc(NC(=O)/C=C/c2ccccc2)nc1C	33.8	.	.	.	.
Cc1cc(C)n(S(=O)(=O)c2cc(C(=O)O)c(Cl)cc2Cl)n1	.	.	.	/	.
O=C(Nc1cccc(S(=O)(=O)N2CCOCC2)c1)c1ccc(N2CCCC2=O)cc1	.	.	.	.	.
CCn1c2ccccc2c2cc(NC(=O)Cc3ccc(S(=O)(=O)N4CCOCC4)s3)ccc21	36	.	.	.	.
Cc1cccc2c1-c1sc(C(=O)N(C)c3cccc(C(F)(F)F)c3)cc1CO2	/	.	/	.	/
CC(C)C[C@H]1CN=C(Nc2ccccc2)N1CCc1cccc(F)c1	/	/	.	/	.
Cc1ccc(Cn2ncc3c(N4CCN(c5ccc(C)cc5)CC4)ncnc32)cc1	.	.	.	.	.
O=C(Cn1ccc([N+](=O)[O-])n1)N1CCc2ccccc21	.	.	.	.	.
CCCOC(=O)c1cc(-c2ccc(C=O)o2)ccc1Cl	31	.	.	.	.
CCOc1ccc(CC(=O)NCCc2sc3nc(-c4ccc(F)cc4)nn3c2C)cc1	/	.	/	.	/
Cc1cc(C=O)c(C)n1-c1ccc(Cl)c(C(=O)O)c1	37.0	.	.	.	.
CS(=O)(=O)Nc1ccc(C(=O)N2CCN(c3ccccc3F)CC2)cc1	63	.	.	.	.
SMILES	D2 antag	D2 ag-1	D2 PAM-1	D2 PAM-2	D2 ag-2
N/C(Cc1ccc([N+](=O)[O-])cc1)=N\OC(=O)c1cccc(Br)c1	.	.	.	.	63
CCCCOc1ccc(CNC(=O)c2cnc3sc(N4CCC(C)CC4)nn3c2=O)cc1	/	.	/	.	/
OC1(c2cccs2)CN(c2ccc(Br)cc2)C2=[N+]1CCCS2 (stereo unspecified)	.	.	.	.	.
CC(C)(C)CC(=O)Nc1nnc(SCC(=O)N2CCCCC2)s1	.	.	.	32	.
CCOC(=O)C1CCN(C(=O)CCc2ccccc2)CC1	.	.	.	.	.
CC(=O)c1cccc(N2C(=NC(=O)CCc3ccccc3)SC3CS(=O)(=O)CC32)c1 (stereo unspecified)	32	.	.	.	.
COc1cc(C)c(S(=O)(=O)NCc2ccc3c(c2)OCO3)cc1C	31.7	.	.	.	.
COc1ccccc1CNC(=O)c1cc(S(=O)(=O)N2CCCC2)cn1C	37	.	.	.	.
Cc1ccccc1OCc1nc2ccccc2c(=O)n1/N=C/c1cn[nH]c1-c1ccccc1	56.7	.	.	.	.
O=C(NN1CCN(Cc2ccccc2)CC1)c1ccc(Cl)cc1	67	.	.	.	.
Cc1ccc(CN(Cc2cccn2-c2nnc(N3CCCC3=O)s2)C(=O)Nc2ccccc2Cl)cc1	/	.	/	.	/
O=C(/C=C/c1cn(CC(O)CN2CCCCCC2)c2ccccc12)c1ccc(Br)cc1 (stereo unspecified)	/	.	/	.	/
CCOC(=O)N1CCN(CC(O)COc2ccccc2C(C)CC)CC1 (stereo unspecified)	32.4	.	.	.	.
Cc1ccc(C2=NS(=O)(=O)N(C)C(C(=O)Nc3ccc4c(c3)OCO4)=C2)cc1	.	.	.	.	.
Cc1ccccc1NC(=O)c1ccc([N+](=O)[O-])o1	.	.	.	.	?
COc1ccc(CCNC(=O)CCn2c(=O)c3ccccc3n(Cc3cc(C)ccc3C)c2=O)cc1OC	/	.	/	.	/
CSc1ccc(CCNC(=O)c2ccc(-n3c(C)cc4c3CCCC4)cc2)cc1	/	.	/	.	/
CN(C)CCNC(=O)c1cc2c(=O)n(C)c3ccccc3c2n1C	.	.	.	32.6	.
Cc1ccc(C)c(OCCCN2CCc3ccccc3C2)c1	70.4	.	.	.	.
COc1ccc(N(Cc2cc3cccc(C)c3[nH]c2=O)C(=O)c2cccc(Cl)c2)cc1	/	.	/	.	/
CC1=CCC(C(=O)O)C(C(=O)NC2CCCCC2)C1 (stereo unspecified)	45	.	.	.	.
Cc1ccc(NC(=O)c2ccc(CN3CCc4ccccc4C3)cc2)cc1	.	.	.	.	.
O=C(Nc1ccccc1)/C(=C\c1ccc2c(c1)OCO2)NC(=O)c1ccco1	30	.	.	.	.
COc1ccc(-c2cc3ccc(O)c(CN4CCC(C)CC4)c3oc2=O)cc1OC	/	.	/	.	/
Cc1ccc(N2CC(NC(=O)C3CC3)CC2=O)cc1C (stereo unspecified)	/	.	/	.	/
SMILES	D2 antag	D2 ag-1	D2 PAM-1	D2 PAM-2	D2 ag-2
O=S(=O)(c1ccc(Br)cc1)c1nnn2c1nc(Nc1cccc(C(F)(F)F)c1)c1sccc12	/	/	/	.	/
Cc1csc2ncnc(NC3CCN(Cc4ccccc4)CC3)c12	78.6	.	.	.	.
COc1ccccc1C(=O)Nc1ccc(-c2cc(C(F)(F)F)nn2-c2ccccc2)cc1	/	.	/	.	/
O=C(Nc1cccc(Cl)c1)c1nc[nH]c1C(=O)NCCCCNC(=O)c1[nH]cnc1C(=O)Nc1cccc(Cl)c1	/	/	.	/	.
COc1ccc(-c2cc3c(=O)n(CC(=O)NCCCN4CCN(Cc5ccccc5)CC4)ncn3n2)cc1	37	.	.	.	.
CCSc1nnc2ccc(-c3ccco3)nn12	.	.	.	37	.
COc1cccc(N(C(C)=O)c2nc(C)cc(C)c2C#N)c1	36.4	.	.	/	.
